Here are results for 40 compounds from the supplement of paper PMC7695840.

Each structure is given as a SMILES string. Where a name gives a salt, the structure may show the parent alone.

For the assay, the system named is Staphylococcus aureus MW2 (mecA+). Put plainly: normalized DsRed fluorescence (growth of mecA+ strain) (fraction of control range); higher = more growth of mecA+ strain. As to conditions: compound concentration: 150 uM; cefoxitin: subinhibitory; fluorescent label: DsRed. The method in brief: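 Compound at 150 μM (1.5% DMSO) in 1536-well plates received 5 µL/well of pre-induced S. aureus MW2 cells mixed 1:1, gene-carrying with DsRed and gene-deleted with GFP, in LB with a daily-set subinhibitory antibiotic dose, single replicate. After 20 h unshaken at 37 °C, 90% humidity, DsRed (540/590) and GFP (485/520) were measured and scaled per plate between single-strain control medians. Plates with high untreated ratios and rows with DsRed/GFP >10 were excluded.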
With `C[C@@H]1O[C@@H](OC[C@H]2O[C@@H](Oc3c(-c4ccc(O)c(O)c4)oc4cc(O)cc(O)c4c3=O)[C@H](O)[C@@H](O)[C@@H]2O)[C@H](O)[C@H](O)[C@H]1O` [Rutin (Rutoside)], the “normalized DsRed fluorescence” value is 0.725.

As for `CC[C@H]1OC(=O)[C@H](C)[C@@H](O[C@H]2C[C@@](C)(OC)[C@@H](O)[C@H](C)O2)[C@H](C)[C@@H](O[C@@H]2O[C@H](C)C[C@H](N(C)C)[C@H]2O)[C@](C)(OC)C[C@@H](C)C(=O)[C@H](C)[C@@H](O)[C@]1(C)O` [Clarithromycin (Biaxin, Klacid)], the “normalized DsRed fluorescence” value turned out to be 0.788.

For `CN1CCC[C@@H]1Cc1c[nH]c2ccc(CCS(=O)(=O)c3ccccc3)cc12`, the “normalized DsRed fluorescence” value amounted to 0.948.

As for `CN(C)CCCN1c2ccccc2Sc2ccc(C(F)(F)F)cc21`, the “normalized DsRed fluorescence” value worked out at 1.49.

On to `Cc1ccc(Nc2c(F)cccc2Cl)c(CC(=O)O)c1`, for which the “normalized DsRed fluorescence” value worked out at 0.183.

As for `C[N+](C)(C)C[C@H](O)CC(=O)[O-]`, the “normalized DsRed fluorescence” value turned out to be 0.508.

For the compound `C[C@@H](c1ncncc1F)[C@](O)(Cn1cncn1)c1ccc(F)cc1F`, the “normalized DsRed fluorescence” value stood at 0.766.

As for `COc1ccc(O)cc1`, the “normalized DsRed fluorescence” value is 0.504.

Consider `CN(C)CCC(c1ccccc1)c1ccccn1` (stereo not given), for which the “normalized DsRed fluorescence” value is 0.799.

For `CC(NCCc1ccc(O)cc1)C(O)c1ccc(O)cc1` (stereo not given), the “normalized DsRed fluorescence” value was 0.736.

Take `Cc1c(C(=O)NN2CCCCC2)nn(-c2ccc(Cl)cc2Cl)c1-c1ccc(Cl)cc1`: the “normalized DsRed fluorescence” value worked out at 0.769.

For the compound `O=C(c1cc(Cc2n[nH]c(=O)c3ccccc23)ccc1F)N1CCN(C(=O)C2CC2)CC1` [Olaparib (AZD2281)], the “normalized DsRed fluorescence” value worked out at 0.856.

As to `CC1CCC(NC(=O)N(CCCl)N=O)CC1` (stereo not given), the “normalized DsRed fluorescence” value was 0.439.

In the case of `COc1cc(Nc2ncc(F)c(Nc3ccc4c(n3)N(COP(=O)(O)O)C(=O)C(C)(C)O4)n2)cc(OC)c1OC` [R788 (Fostamatinib)], the “normalized DsRed fluorescence” value turned out to be 0.475.

Turning to `OCCN1CCN(CCCN2c3ccccc3Sc3ccc(C(F)(F)F)cc32)CC1`, the “normalized DsRed fluorescence” value was 1.68.

On to `CNCC[C@H](Oc1cccc2ccccc12)c1cccs1`, for which the “normalized DsRed fluorescence” value came to 0.838.

Consider `CC1=C(/C=C/C(C)=C/C=C/C(C)=C/C(=O)O)C(C)(C)CCC1`, for which the “normalized DsRed fluorescence” value is 0.642.

As for `O=C(Oc1ccccc1C(=O)O)c1ccccc1O`, the “normalized DsRed fluorescence” value turned out to be 0.236.

As to `CCCCCCNC(=O)n1cc(F)c(=O)[nH]c1=O` [Carmofur], the “normalized DsRed fluorescence” value turned out to be 0.452.

Take `C[C@]12CCC(=O)C=C1CC[C@@H]1[C@@H]2[C@@H](O)C[C@@]2(C)[C@H]1CC[C@]2(O)C(=O)CO`: the “normalized DsRed fluorescence” value stood at 0.562.

Turning to `COc1nc(N)nc2c1ncn2[C@@H]1O[C@H](CO)[C@@H](O)[C@@H]1O` [Nelarabine (Arranon)], the “normalized DsRed fluorescence” value worked out at 0.855.

`NC(=O)c1ccccc1O`: the “normalized DsRed fluorescence” value came to 0.666.

Consider `CC(C(=O)O)c1cccc(Oc2ccccc2)c1` (stereo not given), for which the “normalized DsRed fluorescence” value amounted to 0.467.

With `COc1ccc(CN(CCN(C)C)c2ncccn2)cc1`, the “normalized DsRed fluorescence” value is 0.813.

For the compound `CC(=O)c1ccc2c(c1)N(CCCN1CCN(CCO)CC1)c1ccccc1S2`, the “normalized DsRed fluorescence” value was determined as 1.08.

Take `CC(=O)Oc1cc2c(s1)CCN(C(C(=O)C1CC1)c1ccccc1F)C2` (stereo not given) [Prasugrel (Effient)]: the “normalized DsRed fluorescence” value was 0.841.

`OC[C@@H](O)[C@@H](O)[C@H](O)[C@@H](O)CO` [Sorbitol (Glucitol)]: the “normalized DsRed fluorescence” value stood at 1.15.

Regarding `CCOc1ccc(Cc2cc([C@@H]3O[C@H](CO)[C@@H](O)[C@H](O)[C@H]3O)ccc2Cl)cc1` [Dapagliflozin], the “normalized DsRed fluorescence” value stood at 0.557.

For `CC1(C)S[C@@H]2[C@H](NC(=O)COc3ccccc3)C(=O)N2[C@H]1C(=O)O`, the “normalized DsRed fluorescence” value is 0.0783.

In the case of `CCCc1cc(=O)[nH]c(=S)[nH]1`, the “normalized DsRed fluorescence” value is 0.582.

Turning to `COc1cc(C)c(/C=C/C(C)=C/C=C/C(C)=C/C(=O)O)c(C)c1C` [Acitretin], the “normalized DsRed fluorescence” value worked out at 0.289.

`Cc1nc(=O)c2cc(CN(C)c3ccc(C(=O)N[C@@H](CCC(=O)O)C(=O)O)s3)ccc2[nH]1` [Raltitrexed (Tomudex)]: the “normalized DsRed fluorescence” value was determined as 0.532.

As to `CC(=O)OCC(CCn1cnc2cnc(N)nc21)COC(C)=O`, the “normalized DsRed fluorescence” value turned out to be 0.667.

As for `CNCCCN1c2ccccc2CCc2ccccc21`, the “normalized DsRed fluorescence” value amounted to 1.99.

Regarding `CC(C)(C)NCC(O)c1ccc(O)c(CO)c1` (stereo not given) [Salbutamol sulfate (Albuterol)], the “normalized DsRed fluorescence” value amounted to 0.695.

For the compound `CC(C)[N+](C)(CCOC(=O)C1c2ccccc2Oc2ccccc21)C(C)C`, the “normalized DsRed fluorescence” value was determined as 0.691.

For the compound `CCCCOc1cc(C(=O)NCCN(CC)CC)c2ccccc2n1` [Dibucaine (Cinchocaine) HCl], the “normalized DsRed fluorescence” value came to 0.835.

Regarding `CN(C)CCOC(c1ccc(Cl)cc1)c1ccccn1` (stereo not given), the “normalized DsRed fluorescence” value is 0.618.

Take `CC(C)(S)[C@@H](N)C(=O)O`: the “normalized DsRed fluorescence” value is 1.21.

As to `CCNC(=O)CCC/C=C\C[C@@H]1[C@@H](/C=C/[C@@H](O)CCc2ccccc2)[C@H](O)C[C@@H]1O` [Bimatoprost], the “normalized DsRed fluorescence” value worked out at 0.865.
